HSF1 inhib: HSF1 inhibition; NIH3T3-HGL HSE-luciferase, MG132-induced, luminescence 8 h; stronger effect = lower value; activity change, negative = inhibition, % at 7.5 µM (by protocol); hit rate 0.77% among 300,000; AID 2098;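 active = more than half of replicate wells show activity change below -50%, luminescence cut by over half; inconclusive = some wells, but at most half, below -50%; inactive = no replicate well below -50%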;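 also: luciferase reports HSF-1 transcriptional activity via heat shock element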
TROY NFkB inh: TROY signaling inhibition; Q293 LMP1-TROYcd NF-kB luciferase reporter, 4 h; inhibition, % at 10 µM; hit rate 0.98% among 360,000; AID 1347056;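 active = compounds whose plate-normalised and pattern-corrected inhibition of the luciferase reporter signal at the single screening dose is 50% or more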
LGR2 antag: Drosophila LGR2 receptor signaling inhibition; HEK293 LGR2, CRE-luciferase, bursicon-stimulated, 4 h; inhibition, % at 9.99 µM; hit rate 0.35% among 380,000;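 active = drop in luminescence signal, shown as inhibition above about 50% in the replicate tests, limit read from the data, passing the limit was not always enough; inconclusive = probably only some replicates passing the limit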;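 also: agonist challenge used bursicon conditioned medium at about half maximal strength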
TWEAK Fn14 block: inhibitors of TWEAK-Fn14 interaction signaling. TWEAK-stimulated Fn14 reporter cells, luciferase luminescence, 8 h. inhibition, % at 10 µM. hit rate 2% among 360,000. AID 1159606; in the data active = inhibition above about 50%
HSF-1 act: increases HSF-1 driven luciferase reporter signal | activation, % at 9 µM | AID 504408 | NIH3T3-HGL HSF-1 luciferase reporter, MG132, 8 h; 100% = twice DMSO control signal | hit rate 1.7% among 300,000;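 active = mean replicate activation of at least 50% with a set share of replicates each reaching 50%; inconclusive = only one of those two conditions met; inactive = mean below 50% and too few replicates reaching it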
LMP1 NFkB inh: Epstein-Barr LMP1 NF-kappaB reporter inhibition; LMP1-induced NF-kappaB luciferase reporter cells, luminescence; inhibition, % at 12.5 µM; hit rate 0.69% among 350,000; AID 504558; in the data active = inhibition above about 41%; inconclusive = no clear call, values can overlap the other calls
Large screens that a line does not name were inactive. Compounds with a hit are over-represented: about 3.6% of the library has one in this group of screens.

CO[C@H]1CN(C)C(=O)c2cc(NS(=O)(=O)c3ccc(C)cc3)ccc2OC[C@@H](C)N(Cc2nccs2)C[C@@H]1C	none (no result: HSF1 inhib, TROY NFkB inh, TWEAK Fn14 block, HSF-1 act, LMP1 NFkB inh)
Cc1cc(C)c(S(=O)(=O)Nc2cccc(/C=C/C(=O)O)c2)c(C)c1	HSF-1 act 83
COC(=O)c1ccccc1NC(=O)Nc1cccs1	HSF-1 act 66
COc1cccc(NC(=O)N[C@H]2CC[C@@H](CC(=O)NCc3ccccn3)O[C@H]2CO)c1	none (no result: HSF1 inhib, TROY NFkB inh, TWEAK Fn14 block, HSF-1 act, LMP1 NFkB inh)
Cn1c(=O)c2ncn(CC(=O)N/N=C/C=C/c3ccccc3)c2n(C)c1=O	HSF-1 act 60
CC1=NN(C(=O)c2ccccc2)C(O)(c2ccc(Br)cc2)C1 (stereo unspecified)	HSF-1 act 83
CCN1CCCC1CNCc1cc(OC)c(OC)c(OC)c1 (stereo unspecified)	none
O=C(COC(=O)C1CC2C=CC1C2)Nc1ccc2c(c1)OC(F)(F)O2 (stereo unspecified)	HSF-1 act 105 (no result: LGR2 antag)
CCN1[C@@H]2c3ccc(-c4ccccc4)c(=O)n3C[C@H]1[C@H](CO)[C@H]2C(=O)NC1CCC1	none (no result: HSF1 inhib, TROY NFkB inh, TWEAK Fn14 block, HSF-1 act, LMP1 NFkB inh)
Cc1cc(C)n(Cc2ccc(NC(=O)c3nn(C)cc3[N+](=O)[O-])cc2)n1	HSF-1 act 131
Cc1ccc(S(=O)(=O)N[C@H]2CC[C@@H](CCNC(=O)C3CC3)O[C@@H]2CO)cc1	none (no result: HSF1 inhib, TROY NFkB inh, TWEAK Fn14 block, HSF-1 act, LMP1 NFkB inh)
COc1ccccc1-c1cnc2c(c1)C(=O)N([C@H](C)CO)C[C@@H](C)[C@H](CN(C)C(=O)c1cccnc1)O2	none (no result: HSF1 inhib, TROY NFkB inh, TWEAK Fn14 block, HSF-1 act, LMP1 NFkB inh)
Cc1ccc(NC(=O)c2ccc(S(=O)(=O)N(C)c3ccccc3)cc2)cc1S(=O)(=O)N1CCOCC1	TWEAK Fn14 block 59 (no result: HSF1 inhib, HSF-1 act)
Cc1cc2nc3ccc(=[N+](C)C)cc-3sc2cc1N	HSF-1 act 58, LMP1 NFkB inh inconclusive (no result: LGR2 antag)
CCOC(=O)c1ccc(-c2c(-c3ccccc3OC)sc3ccc(OC)cc23)cc1F	TROY NFkB inh 53 (no result: HSF1 inhib, LGR2 antag, HSF-1 act)
CN(C)CC(=O)N1[C@@H]2c3cccc(=O)n3C[C@H]1[C@H](CO)[C@H]2C(=O)NCc1ccccc1	none (no result: HSF1 inhib, TROY NFkB inh, TWEAK Fn14 block, HSF-1 act, LMP1 NFkB inh)
C/C=C/c1ccc2c(c1)O[C@H](CN(C)C(=O)c1ccncc1)[C@H](C)CN([C@@H](C)CO)S2(=O)=O	none (no result: HSF1 inhib, TROY NFkB inh, TWEAK Fn14 block, HSF-1 act, LMP1 NFkB inh)
C[C@@H]1CN([C@H](C)CO)C(=O)c2cccc(NC(=O)c3nc4ccccc4s3)c2O[C@@H]1CN(C)C(=O)Nc1cccc2ccccc12	none (no result: HSF1 inhib, TROY NFkB inh, TWEAK Fn14 block, HSF-1 act, LMP1 NFkB inh)
CN(Cc1ccc(Cl)cc1Cl)C(=O)c1cccc(S(=O)(=O)N2CCN(c3ccccc3)CC2)c1	none
Fc1ccc2nc(Nc3nc4cc5c(cc4s3)OCCO5)sc2c1	TROY NFkB inh 62.4
CCOc1ccc2nc(NC(=O)Cc3cccs3)sc2c1	none (no result: LGR2 antag)
Cc1c(Cl)cccc1NC(=O)CSc1nncn1-c1cccnc1	none
CCCCNC(=O)c1ccc(Cn2c(=S)[nH]c3c([nH]c4ccc(OC)cc43)c2=O)cc1	HSF1 inhib -71
C=CCC[C@H](Cc1ccc(F)cc1)C(=O)OC[C@H](Cc1c[nH]c2ccccc12)NC(=O)[C@@H](CC=C)CC(=O)N(CCO)Cc1ccccc1	TWEAK Fn14 block 60.0 (no result: HSF1 inhib, HSF-1 act)
Cc1ccc(C(=O)Nc2ncc([N+](=O)[O-])s2)cc1	TROY NFkB inh 80, TWEAK Fn14 block 100, LMP1 NFkB inh 68 (no result: LGR2 antag)
CCOc1cc(CNc2ccc3c(c2)CCC3)ccc1O	TROY NFkB inh 50 (no result: LGR2 antag)
Cc1ccc2oc(-c3cccc(NC(=O)Cn4cnc5c(=O)n(C)c(=O)n(C)c54)c3)nc2c1	none (no result: TROY NFkB inh, LGR2 antag, TWEAK Fn14 block, LMP1 NFkB inh)
CSc1nc2nccc(/C=C\c3ccccc3)n2n1	HSF-1 act 56 (no result: LGR2 antag)
CC(C)NC(=O)Nc1ccc2c(c1)C(=O)N([C@H](C)CO)C[C@H](C)[C@H](CN(C)C(=O)c1ccccc1)OCCCC[C@H](C)O2	none (no result: HSF1 inhib, TROY NFkB inh, TWEAK Fn14 block, HSF-1 act, LMP1 NFkB inh)
CC1CCC(C(C)C)C(OC(=O)C[n+]2cc(-c3ccc(Cl)cc3)n3c2CCC3)C1 (stereo unspecified)	TROY NFkB inh 54.6
COCC(=O)N1C[C@H](C)[C@H](OC)CN(C)C(=O)c2cc(NS(C)(=O)=O)ccc2OC[C@H]1C	none (no result: HSF1 inhib, TROY NFkB inh, TWEAK Fn14 block, HSF-1 act, LMP1 NFkB inh)
CC(=O)c1ccc(NC(=O)c2ccc(NC(=O)CCS(=O)(=O)c3cccs3)cc2)cc1	TROY NFkB inh 51
C[C@@H]1CCCCO[C@H](CN(C)C(=O)Nc2ccccc2)[C@H](C)CN([C@@H](C)CO)C(=O)c2cc(NC(=O)Nc3cccc4ccccc34)ccc2O1	none (no result: HSF1 inhib, TROY NFkB inh, TWEAK Fn14 block, HSF-1 act, LMP1 NFkB inh)
O=C(Nc1nc2ccc(F)cc2s1)C1CCN(S(=O)(=O)c2cc([N+](=O)[O-])ccc2Cl)CC1	TWEAK Fn14 block 84
COc1ccc(Cn2nnnc2CN2CCc3ccccc3C2)cc1	HSF1 inhib -61 (no result: LGR2 antag)
Cc1cccc(C(=O)NCC(=O)OCC(=O)N2CCc3ccccc32)c1	none
Nc1nc(NCc2ccco2)nc(NC2CCCCC2)c1[N+](=O)[O-]	HSF1 inhib -72 (no result: LMP1 NFkB inh)
CCC(=O)Nc1ccc2c(c1)ncn2-c1ccc(C)cc1	HSF-1 act 53
Cc1ccc2[nH]c3c(N4CCN(Cc5ccccc5)CC4)ncnc3c2c1	TROY NFkB inh 55, TWEAK Fn14 block 103, LMP1 NFkB inh 58 (no result: LGR2 antag)
O=C(C=Cc1ccccc1)c1ccc([N+](=O)[O-])cc1	LMP1 NFkB inh 56 (no result: HSF1 inhib, HSF-1 act)
CN(c1ccccc1)c1ccc(/C=C/[N+](=O)[O-])cc1	TROY NFkB inh 89, LGR2 antag 102, TWEAK Fn14 block 103, HSF-1 act 198
Nc1nc(NCCOCCO)nc(NC2CCCCC2)c1[N+](=O)[O-]	none
CCC(CC)NC(=O)c1cc2c(C)nn(Cc3ccccc3Cl)c2s1	TWEAK Fn14 block 74 (no result: TROY NFkB inh, LGR2 antag)
Cc1cc(C)nc(-n2nc(C)c(Sc3ccc(F)cc3)c2N)n1	HSF-1 act 62.2
Cc1c(/C(O)=C2\C(=O)C(=O)N(CCN(C)C)C2c2cccnc2)cnn1-c1ccccc1 (stereo unspecified)	none (no result: HSF1 inhib, HSF-1 act)
O=C(C[C@H]1CC[C@@H]2[C@H](COC[C@H](O)CN2Cc2nccs2)O1)NCc1ccc(Oc2ccccc2)cc1	none (no result: HSF1 inhib, TROY NFkB inh, TWEAK Fn14 block, HSF-1 act, LMP1 NFkB inh)
CNc1nc(N)c([N+](=O)[O-])c(NC2CCCCC2)n1	none
C[C@H](CO)N1C[C@H](C)[C@H](CN(C)Cc2ccncc2)Oc2ccc(NS(=O)(=O)c3ccc(Cl)cc3)cc2C1=O	none (no result: HSF1 inhib, TROY NFkB inh, TWEAK Fn14 block, HSF-1 act, LMP1 NFkB inh)
O=C(/C=C/c1ccc(Cl)cc1Cl)N1CCc2ccccc21	HSF-1 act 55
Cc1ccc(NC(=O)Nc2nnc(-c3ccccc3)o2)cc1	none
C[C@H](CO)N1C[C@H](C)[C@@H](CN(C)C(=O)c2cccc(F)c2)Oc2ncc(-c3cncnc3)cc2C1=O	none (no result: HSF1 inhib, TROY NFkB inh, TWEAK Fn14 block, HSF-1 act, LMP1 NFkB inh)
Cc1scc(C(=O)NCc2ccco2)c1-c1ccccc1	HSF-1 act 63.5
Cc1ccc2nc(NC(=O)C3CCN(S(=O)(=O)c4cc([N+](=O)[O-])ccc4Cl)CC3)sc2c1	TWEAK Fn14 block 83
COC(CNC(=O)c1ccc(N2CCC3(CC2)OCCO3)c([N+](=O)[O-])c1)OC	LMP1 NFkB inh 51.1 (no result: LGR2 antag)
O=C(Nc1cccc(Cl)c1)c1cc(N=Nc2ccc([N+](=O)[O-])cc2Cl)ccc1O	TWEAK Fn14 block 83
CCn1c(Sc2ccc([N+](=O)[O-])cn2)nnc1-c1ccco1	TWEAK Fn14 block 55
Cc1ccc(C)c(-c2nc3cc(N)ccc3o2)c1	TWEAK Fn14 block 67 (no result: TROY NFkB inh, LGR2 antag)

Screens: PubChem, several laboratories
